Holding throughout (assay): NCI-60 one-dose screen, 48 h (100 = growth as untreated, 0 = no growth, -100 = all killed)
The test system of assay [1] is MOLT-4 leukemia. As to conditions: 10 µM.
The subject of assay [2] is SR leukemia. The note with it: 10 µM.
The test system of assay [3] is RPMI-8226 leukemia. As to conditions: 10 µM.
The subject of assay [4] is OVCAR-8 ovarian. The note with it: 10 µM.
For assay [5], the system named is OVCAR-5 ovarian. As to conditions: 10 µM.
Assay [6] deals with OVCAR-4 ovarian. The note with it: 10 µM.
For assay [7], the system named is SK-OV-3 ovarian. As to conditions: 10 µM.
For assay [8], the system named is IGROV1 ovarian. The note with it: 10 µM.
Assay [9] deals with OVCAR-3 ovarian. The note with it: 10 µM.
Assay [10] concerns NCI/ADR-RES ovarian. As to conditions: 10 µM.
For assay [11], the system named is T-47D breast. As to conditions: 10 µM.
Assay [12] concerns BT-549 breast. As to conditions: 10 µM.
Assay [13] concerns MDA-MB-435 melanoma. The note with it: 10 µM.
Assay [14] relates to SW-620 colon. The note with it: 10 µM.
The test system of assay [15] is MCF7 breast. The note with it: 10 µM unless noted.
The subject of assay [16] is HCT-116 colon. The note with it: 10 µM.
The test system of assay [17] is KM12 colon. The note with it: 10 µM.
Assay [18] deals with HS 578T breast. As to conditions: 10 µM.
The test system of assay [19] is HCC-2998 colon. The note with it: 10 µM.

Each structure is given as a SMILES string. Values joined by “and” are separate entries in the source; they are usually repeats but may differ in a detail not shown here. Identical values can stand only once. The panel holds about 83,000 compounds, 20% with a hit somewhere; the sample as a whole holds those more often.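 48-hour exposure, single concentration, 96-well plates; percent growth endpoint where 0 means no net growth. Active: below 10.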 Active and inactive are the calls of the source.

On to `O=S(=O)(F)c1ccc(Cl)cc1`, for which the growth was 105% (inactive) in [1]; 107% (inactive) in assay [2]; 97.9% (inactive) in assay [3]; 102% (inactive) in [4]; 113% (inactive) in assay [5]; 115% (inactive) in assay [6]. Besides, the growth in [7] is 104% (inactive); in assay [8], 113% (inactive); in assay [9], 108% (inactive); in assay [10] it was 109% (inactive); in [11], 105% (inactive); in assay [12], 112% (inactive). In addition, the growth in [13] was 108% (inactive); in assay [14] it was 100% (inactive); in assay [15] it was 102% (inactive); in assay [16], 106% (inactive); in [17], 104% (inactive).
For `C/C(=C\c1ccc(Cl)c(Cl)c1)[N+](=O)[O-]`, the growth in assay [1] was 4.34% (active) and 79.2% (inactive); in [2], 12.3% (inactive) and 88.6% (inactive); in assay [3] it was -10.7% (active) and 91.3% (inactive); in [4] it was 11.9% (inactive) and 90.8% (inactive); in [5], 108% (inactive) and 104% (inactive); in assay [6], -42.5% (active) and 114% (inactive). Besides, the growth was 108% (inactive) and 96.6% (inactive) in assay [7]; -55.8% (active) and 111% (inactive) in assay [8]; -97.7% (active) and 107% (inactive) in assay [9]; 82.8% (inactive) and 103% (inactive) in assay [18]; 30.8% (inactive) and 93.2% (inactive) in [10]; -79.3% (active) and 57.7% (inactive) in assay [11]. In addition, the growth in assay [12] is 76.3% (inactive) and 103% (inactive); in assay [13], 126% (inactive); in [14], -89.1% (active) and 98.6% (inactive); in [15] it was -85.1% (active) and 80.6% (inactive); in assay [16] it was -91.5% (active) and 88.2% (inactive); in assay [17], -35.5% (active) and 98.3% (inactive).
Turning to `COS(=O)(=O)c1ccccc1`, the growth was 85.4% (inactive) in assay [1]; 71.1% (inactive) in assay [2]; 89.9% (inactive) in assay [3]; 101% (inactive) in assay [4]; 104% (inactive) in assay [5]; 110% (inactive) in assay [6]. The growth in [7] is 101% (inactive); in [8], 120% (inactive); in [9], 110% (inactive); in assay [18] it was 110% (inactive); in [10], 107% (inactive); in [11], 104% (inactive). Moreover, the growth in assay [12] is 107% (inactive); in assay [13] it was 108% (inactive); in assay [14], 108% (inactive); in [15] it was 99.5% (inactive); in assay [16] it was 102% (inactive); in assay [17], 104% (inactive).
Take `COc1cc(/C=C/[N+](=O)[O-])cc(Br)c1OC`: the growth in [1] is 10% (inactive); in assay [2] it was -5.8% (active); in assay [3] it was -15.7% (active); in assay [4], 31.2% (inactive); in assay [5], 65.4% (inactive); in [6], 60.3% (inactive). Moreover, the growth in assay [7] was 94.7% (inactive); in [8] it was 1.74% (active); in assay [9], 69.9% (inactive); in assay [10], 60.2% (inactive); in [11], 16.3% (inactive); in assay [12] it was 8.15% (active). Also, the growth in assay [13] was 11% (inactive); in [15] it was 8.38% (active); in [16], -91.7% (active); in assay [17], 15.2% (inactive).
`COc1ccc(/C=C\[N+](=O)[O-])cc1OC`: the growth in assay [1] was 85.7% (inactive) and 65.5% (inactive); in assay [2], 16.6% (inactive) and -16.1% (active); in assay [3] it was 20.7% (inactive) and -31.7% (active); in [4] it was 73.9% (inactive) and 75.7% (inactive); in assay [5] it was 110% (inactive) and 79.4% (inactive); in assay [6], 73.7% (inactive) and 80.5% (inactive). The growth in [7] is 106% (inactive) and 95.9% (inactive); in [8] it was -5.78% (active) and 59.2% (inactive); in assay [9] it was 55.6% (inactive) and 37% (inactive); in assay [18], 71.2% (inactive) and 94.4% (inactive); in assay [10], 91.3% (inactive) and 86.9% (inactive); in assay [11] it was 62.8% (inactive) and 42.3% (inactive). Also, the growth in assay [12] was 92% (inactive) and 70.3% (inactive); in assay [13], 12.3% (inactive) and 31.1% (inactive); in assay [14], 37.7% (inactive) and 55.6% (inactive); in [15], 12.6% (inactive) and 16.4% (inactive); in assay [16] it was 13.2% (inactive) and 0.137% (active); in assay [17], 33.7% (inactive) and 57.2% (inactive).
As to `[Cl][Sn]([c]1ccccc1)([c]1ccccc1)[c]1ccccc1`, the growth is -7.21% (active) in [1]; -21% (active) in assay [2]; -28% (active) in assay [3]; -74.5% (active) in assay [4]; -84.1% (active) in assay [5]; -88.9% (active) in assay [6]. Also, the growth in [7] was -97.3% (active); in assay [8], -76.8% (active); in assay [9] it was -94.2% (active); in assay [18] it was 0.581% (active); in assay [10], -37.7% (active); in assay [12], -83.1% (active). Further, the growth in assay [13] was -83.9% (active); in [14], -56.2% (active); in assay [15] it was -81.1% (active); in assay [16] it was -97.3% (active); in assay [19], -83.9% (active); in assay [17], -71.3% (active).
Take `Cc1cc([N+](=O)[O-])c2ccccc2[n+]1[O-]`: the growth in [1] is -24.5% (active); in assay [2], -10.2% (active) and -21.8% (active); in [3], -23.6% (active) and -42.3% (active); in assay [4], 9.55% (active) and -40.6% (active); in assay [5] it was 20.9% (inactive) and 13.3% (inactive); in [6], 84.1% (inactive) and 58.4% (inactive). The growth in assay [7] was 7.72% (active) and 21.4% (inactive); in assay [8], 46.8% (inactive) and 5.5% (active); in [9], -32.2% (active) and -41% (active); in [18] it was 8.5% (active) and -14.4% (active); in assay [10] it was 7.18% (active) and 0.529% (active); in assay [11], -6.69% (active) and -8.77% (active). For the same compound, the growth in assay [12] was -36.6% (active) and -19.4% (active); in assay [13] it was -53.1% (active) and -81.3% (active); in assay [14] it was -10.5% (active) and -30% (active); in assay [15], -11.2% (active) and 4.36% (active); in [16], -26.4% (active) and 0.608% (active); in assay [17], -40.8% (active) and -59.2% (active).

Source of the values: PubChem BioAssay (NCI).
